# Bioassay records deposited in PubChem BioAssay by National Center for Advancing Translational Sciences (NCATS).
# Pf growth 48h = Primary qHTS for delayed death inhibitors of the malarial parasite plastid, 48 hour incubation. P. falciparum luciferase growth in erythrocytes, 48 h. Potency, µM (highest dose often 28.7 µM), for inactives: top-dose activity change, negative = inhibition, actives largely listed as inhibitors. 5.9% of 310,000 active. AID 504832, 2011; further: potency means the concentration at half of the fitted maximal effect; on the % scale 0 is the no-effect control and ±100 the full control effect
#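 Luminescence readout; reporter = integrated firefly luciferase in P. falciparum. RBC culture at 2% hematocrit, 0.1% parasitemia final, 37 C/5% CO2; decreased signal taken as growth inhibition.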
# HCV inh = qHTS Assay for Inhibitors of Hepatitis C Virus (HCV) | Potency, µM (top dose mostly 41.8 µM), for the others: at the top dose activity change, negative = inhibition, actives largely listed as inhibitors | 3.4% of 340,000 active | Huh7.5.1 HCVcc-Cre infection, luciferase reporter, 44 h; further: potency means the concentration at half of the fitted maximal effect; on the % scale 0 is the no-effect control and ±100 the full control effect
#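 Reporter virus HCVcc-Cre (~0.5 moi) infects cells exposed to compound; seeding density 1,000 cells/well with 4 h settling beforehand. Luminescence, 15 sec read, taken 44 h post-infection following a 15 min RT substrate incubation.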
# SARS PLpro yeast = qHTS of Yeast-based Assay for SARS-CoV PLP; S. cerevisiae expressing SARS-CoV PLpro, growth rescue; Potency, µM (titrated, usually from 32.9 µM), for the others: at the top dose activity, positive = growth rescue, hits mostly activators; 0.19% of 330,000 active; calls by dose curve; further: potency means the concentration at half of the fitted maximal effect; 0% is about no effect; nearly all actives have a fitted effect of over 55% in size
# Sm TGR inh = qHTS Assay for the Inhibitors of Schistosoma Mansoni Peroxiredoxins; Potency, µM (top dose mostly 114 µM), without a hit: top-dose activity change, negative = inhibition, hits mostly inhibitors; 3% of 360,000 active; AID 485364, 2010; purified TGR, DTNB reduction, TNB absorbance 405 nm; further: potency means the concentration at half of the fitted maximal effect; on the % scale 0 is the no-effect control and ±100 the full control effect; nearly all actives have a fitted effect of over 60% in size
#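 TGR 20 nM + NADPH 100 uM (dispensed conc.), cpd preinc 15 min RT; start with NADPH (500 uM addition) then DTNB (15 mM addition). Kinetic TNB absorbance, 405 nm filter. Four-parameter Hill fit across titration.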
# HCMV inh = qHTS Assay for inhibitors of the human cytomegalovirus (HCMV) | AID 1259415, 2018 | 4.5% of 410,000 active | HFF cells, HCMV-luciferase reporter, 72 h; stronger effect = lower value | activity change, negative = inhibition, % at 57.5 µM; in the data active means activity change below about -60%; inconclusive means no clear call, values can overlap the other calls; inactive means above about -39%; further: on the % scale 0 is the no-effect control and ±100 the full control effect
#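 After 16 h attachment at 37C, HFF cells received test compound and HCMV-luciferase (1 PFU/cell); reporter luminescence read 72 h later, data normalized against buffer-only and known inhibitor Salinomycin.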
# Pf growth 96h = Primary qHTS for delayed death inhibitors of the malarial parasite plastid, 96 hour incubation; 6.9% of 320,000 active; Potency, µM (top dose mostly 28.7 µM), for the others: at the highest dose activity change, negative = inhibition, hits mostly inhibitors; P. falciparum luciferase reporter growth, 96 h; further: potency means the concentration at half of the fitted maximal effect; on the % scale 0 is the no-effect control and ±100 the full control effect
#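 Readout is luminescence from an integrated firefly luciferase in P. falciparum. Red cells, 2% hematocrit and 0.05% parasitemia final, were cultured with compound through two parasite generations (96 hours) at 37 C, 5% CO2.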
# Starred values were filed as active, the others as inactive; ? = inconclusive; . = no result given; ! = a repeat was not active. Shown are actives, neighbours in structure and some others; about 15% of the full set was active somewhere. Unless noted, the call rests on the fitted dose curve; in most records, active means well fitted curve in the direction sought with a large enough effect; inconclusive means small, poorly fitted or top-dose-only effect, or another doubt; inactive means no such curve, though single readings can be large; an effect the other way counts as inactive or inconclusive.
SMILES,Pf growth 48h,HCV inh,SARS PLpro yeast,Sm TGR inh,HCMV inh,Pf growth 96h
CCOC(=O)c1noc2ncn(CC(=O)Nc3ccccc3OC)c(=O)c12,.,.,.,-2%,2,.
O=C(OCC(=O)N1CCN(C(=O)c2ccco2)CC1)c1cncc(Br)c1,12%,7%,2%,?,0,-19%
CCOC(=O)c1ccc(NC(=O)c2cn(-c3ccccc3)nc2-c2ccncc2)cc1,4.1µM*,?,-10%,1%,-6,0%
CCNC(=S)N/N=C/c1cc(C)n(-c2ccc(Cl)cc2)c1C,16%,-19%,-4%,-1%,4,?
CC(=O)C1=NOC2C(=O)N(c3ccccc3)C(=O)C12 (stereo unspecified),44%,2%,2%,11µM*,20,17%
CCN1CCN(C(=O)c2ccc3c(c2)N(Cc2ccc(Cl)cc2)C(=O)c2ccccc2S3(=O)=O)CC1,.,.,.,1%,-61*,.
Cc1cccc(NC(=O)CN2CCN(C(=O)c3ccc(-c4nc5ccccc5s4)o3)CC2)c1C,5%,?,.,-34%,2,?
COCCNC(=S)N1CCc2cc(OC)c(OC)cc2C1COc1ccc(C(C)C)cc1 (stereo unspecified),12µM*,?,-2%,1%,56,8.3µM*
O=C(NCc1ccc(Cl)cc1)c1ccc(-c2ccc(F)c(F)c2)c2ccoc12,.,.,.,.,-9,.
CC(=O)OCC(=O)[C@@]1(O)CCC2C3CCC4=CC(=O)C=CC4(C)C3C(O)C[C@]21C (stereo partly specified),-10%,.,.,.,.,-14%
O=C(Cn1[nH]c(=O)c2ccccc2c1=O)NCCN1C(=O)S/C(=C\c2ccccc2)C1=O,.,11µM*,-1%,.,0,.
COc1ccc(OCC(=O)Nc2c3c(nn2-c2ccccc2)CS(=O)(=O)C3)cc1,9%,10%,5%,-9%,61,2%
Cc1ccc(C(=O)c2oc3ccccc3c2NC(=O)Cc2ccccc2)cc1,.,.,.,-5%,-17,.
CC(c1ccccc1)n1cnc2ccccc2c1=O (stereo unspecified),-17%,10%,?,-5%,-27,-102%
CC1=CC(C)(C)N2C(=O)C3(C(C#N)=C(N)Oc4cc(C)oc(=O)c43)c3cccc1c32 (stereo unspecified),?,?,-2%,9%,31,15µM*
O=C(c1cccc(S(=O)(=O)N2CCN(c3ccc(F)cc3)CC2)c1)N1CCCCCCC1,?,?,0%,1%,-13,?
O=C(NCCCc1ccccc1)c1ccc(F)cc1,38%,15%,1%,-28%,.,17µM*
CCOc1cc(C)c(Cl)cc1S(=O)(=O)N1CCCC1,-16%,-20%,-5%,-2%,-35,0.93µM*
CCC(C)(C)c1ccc(Oc2ccc(N)cc2)cc1,?,4.5µM*,-19%,3%,-91*,?
C=CCn1c(=O)c2ccccc2n2c(SCC(=O)Nc3sc(C(=O)N(CC)CC)c(C)c3C(=O)OCC)nnc12,12µM*,6.3µM*!,7%,-10%,?,0%
